Source: the supplement of paper PMC10338343
± gives the standard deviation. The full ranking holds about 3,000 sequences; the median of “pre-steady-state target cleavage rate” is about 0.0079, and the highest 2% start at about 0.2. What follows is part of a selection rich in the highest values, with near analogues and random picks from the rest.

These sequences were tested on MILI (PIWIL2) piRISC loaded with piRNA #2 (26 nt) (assay: pre-steady-state target cleavage rate (min^-1); MIWI and MILI are mouse PIWI proteins and EfPiwi is from a freshwater sponge; tags in brackets are library labels; higher = faster piRNA-guided slicing of the target). Details: guide: piRNA #2 5'p-UUAGGUAACCCAGUAGAUCCAGAGGA; auxiliary factor: 500 nM mouse GTSF1.
Experimental: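 Cleave-'n-Seq: a library of target RNAs (target site embedded in constant flanks, ACAGCATTCCGCGTTAGTGATATCCG... 5' flank; DNA-blocked outside the site) at 0.1 nM was incubated with 1 nM active mouse MILI or MIWI piRISC (synthetic 5'-monophosphorylated piRNA guide) with or without 500 nM mouse GTSF1 at 33 °C for 1 min to 16 h. Uncleaved targets were sequenced and normalised to non-target controls, and the pooled three trials were fitted to a burst-and-steady-state model to give the pre-steady-state cleavage rate (min^-1; k3 is constrained to at most 1e-4). Sequence is the target site only; target names encode pairing extent (gX:gY) and contiguous / 1-mismatch / 2-mismatch / bulge geometry. Fits with R² ≤ 0 are excluded.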

| Sequence | pre-steady-state target cleavage rate |
| --- | --- |
| CUUAACCUCUGGUUCAACUGGGUUACCUAA | 0.117 ± 0.035 |
| CUUAUCCUCUGGUUCUUCUGGGUUACCUAA | 0.338 ± 0.088 |
| CUUAUCCUCUGGAUCUACUGGGUUUGCUAA | 0.216 ± 0.041 |
| CUUAACCUCUGGAACUACUGGGUUUCCUAA | 0.311 ± 0.14 |
| CUUAAGGAGACCUAGAUGACGGUUACCGAA | < 0.0001 |
| CUUAUCCUCUGGAUGUACUGGGUUACCUAA | 0.108 ± 0.022 |
| CUUAUCCUCUGGAACUACUGGGUUACCAAA | 0.13 ± 0.044 |
| CUUAACCUCUGGAACUUCUGGGUUACCUAA | 0.103 ± 0.028 |
| CUUAUCCUCUGGUUCUACUGGGUUACCUAA | 0.469 ± 0.1 |
| CUUAUCCACUGGAUCUACUGGGUUUCCUAA | 0.123 ± 0.034 |
| CUUAAGCUCUGGCUCUACUGGGUUACCUAA | 0.163 ± 0.034 |
| CUUAUCCUCUCGAUCUACUGGGAUACCUAA | 0.0565 ± 0.013 |
| CUUAUCCUCUGGAUCUACUGGGUUACCAA | 0.123 ± 0.022 |
| CUUAUCCUCUGGAACUACUGGGUAACCUAA | 0.0599 ± 0.022 |
| CUUAAGGUCUGGAUCUACUGGGAAACCUAA | 0.0107 ± 0.0055 |
| CUUAACCUCUGGUUCUACUGGGUUACCAAA | 0.134 ± 0.037 |
| CUUAAGCUCUGUAUCUACUGGGUUACCUAA | 0.0444 ± 0.0099 |
| CUUAACCUCUGGAUCUAGUGGGAUACCUAA | 0.0146 ± 0.0055 |
| CUUAUCCUCUGCAUCUACUGGGAUACCUAA | 0.0522 ± 0.025 |
| CUUAACCUCUGGGAUCUACUGGGUUACCUAA | 0.168 ± 0.03 |
| CUUAACGUCUGCAUCUACUGGGUUACCUAA | 0.126 ± 0.02 |
| CUUAUCCUCUGGAUCUCCUGGGUUACCUAA | 0.459 ± 0.18 |
| CUUAACCUCUGGCUCUACUGGGUUACCUAA | 0.8 ± 0.2 |

| Sequence | pre-steady-state target cleavage rate |
| --- | --- |
| CUUAAGCCUCUGGAUCUACUGGGUUACCUAA | 0.146 ± 0.043 |
| CUUAGCCUCUGGAUCUACUGGGUUACCUAA | 0.218 ± 0.05 |
| CUUAACCACUGCAUCUACUGGGUUACCUAA | 0.0927 ± 0.018 |
| CUUAAGCUCUGGAUCUAGUGGGAUACCUAA | 0.00824 ± 0.0045 |
| CUUAUCCUCUGGAUCAACAGGGUUACCUAA | 0.0724 ± 0.01 |
| CUUAAGCUCUGCAUCUACUGGGUUUCCUAA | 0.0656 ± 0.022 |
| CUUAACCUCUCGGAUCUACUGGGUUACCUAA | 0.0634 ± 0.017 |
| CUUAUCCUCUGCAUCUACUGGGUUAGCUAA | 0.145 ± 0.054 |
| CUUAACCUCUGGAUCUACUGGGUUUCGUAA | 0.128 ± 0.044 |
| CUUAUCCUCUGCAUCUACUGCGUUACCUAA | 0.0198 ± 0.0066 |
| CUUAACCUCUGGACUACUGGGUUACCUAA | 0.156 ± 0.037 |
| CUUAAGCUGACGAUCUACUGGGUUACCUAA | 0.0365 ± 0.015 |
| CUUAAGCUCUGGAUCUACAGGGUUACGUAA | 0.0394 ± 0.01 |
| CUUAUCCUCUGGAUCUACUGGGUUUCCUUA | 0.413 ± 0.15 |
| CUUAUCCUCUGGUUCAACUGGGUUACCUAA | 0.225 ± 0.063 |
| CUUAACCACUGGAUCAACUGGGUUACCUAA | 0.0515 ± 0.014 |
| CUUAUCCUCUGGAUCUACUGGGUAUCCUAA | 0.0336 ± 0.014 |
| CUUAUCCUCUGGAUCUAUUGGGUUACCUAA | 0.139 ± 0.036 |
| CUUAUCCUCUGGAUCUACUGGGUUCCUAA | 0.239 ± 0.11 |
| CUUAAGCUCUGGAUCUACUGGGUUAACUAA | 0.095 ± 0.017 |
| CUUAUCCUCUGGUUCUAGUGGGUUACCUAA | 0.134 ± 0.028 |
| CUUAAGGACUGGAUCUAUUGGGUUACCUAA | 0.0187 ± 0.0078 |
| CUUAAGCUCUGGUUCUACUGGGUUUCCUAA | 0.219 ± 0.085 |

| Sequence | pre-steady-state target cleavage rate |
| --- | --- |
| CUUAUCGUCAGGAUCUACUGGGUUACCUAA | 0.03 ± 0.012 |
| CUUAAGGUCAGGUUCUACUGGGUUACCUAA | 0.0166 ± 0.0093 |
| CUUAAGGACUGGAUCUACAGGGUUACCAAA | 0.0404 ± 0.0091 |
| CUUAACCUCUGGUUCUACUGGGUUUCCUAA | 1.67 ± 0.98 |
| CUUAUCCUCUGGAUCUACUGGGCUUACCUAA | 0.0139 ± 0.005 |
| CUUAUCCUCUGGAUCUACAGGGUUACCUAA | 0.119 ± 0.016 |
| CUUAACCUCUGGAUCUACUGGGAUACCUUA | 0.0634 ± 0.023 |
| CUUAAGGAGACCUAGUACUUGGUUACCUAA | < 0.0001 |
| CUUAAGCACUGGUUCUACUGGGUUACCUAA | 0.199 ± 0.043 |
| CUUAUCCUCUGUAUCUACUGGGUUACCUAA | 0.0865 ± 0.015 |
| CUUAUACUCUGGAUCUACUGGGUUACCUAA | 0.0651 ± 0.014 |
| CUUAACCUUGGAUCUACUGGGUUACCUAA | 0.134 ± 0.041 |
| CUUAAGCUCUGGAUCUACUGGGCUUACCUAA | 0.019 ± 0.0061 |
| CUUAUCCUCUGCUUCUACUGGGUUACCUAA | 0.157 ± 0.026 |
| CUUAUCCUCUAGGAUCUACUGGGUUACCUAA | 0.049 ± 0.012 |
| CUUAUCCUCUGGGUCUACUGGGUUACCUAA | 0.206 ± 0.035 |
| CUUAUCCUCUGGAACUACUGGGUUUCCUAA | 1.1 ± 0.56 |
| CUUAUCCUCUGGAUCUACUGGGUUAUCCUAA | 0.204 ± 0.046 |
| CUUAAGGUCUGGAUCUACUGGGUUACCUGAA | 0.0831 ± 0.035 |
| CUUAAGGACUGGAUCUACUGGGUUACCUAA [g2:g22:cont:t1A] | 0.0428 ± 0.02 |
| CUUAAGCUCUGGAUCUACUGGGUUUGCUAA | 0.144 ± 0.031 |
| CUUAAGCUCUGGAUCUACUGGGUUAGCUAA | 0.094 ± 0.018 |
| CUUAUCCUCUGGGAUCUACUGGGUUACCUAA | 0.137 ± 0.023 |

| Sequence | pre-steady-state target cleavage rate |
| --- | --- |
| CUUAAGGAGUGGAUCUACUGGGUUACCUAG [g2:g21:cont:t1G] | 0.0456 ± 0.013 |
| CUUAAGCUCUGGCAUCUACUGGGUUACCUAA | 0.453 ± 0.15 |
| CUUAUCCUGCUGGAUCUACUGGGUUACCUAA | 0.0776 ± 0.018 |
| CUUAUCCUCUGGAUCUACUGGGUUAUCUAA | 0.0884 ± 0.015 |
| CUUAUCCUCUGGAUACUACUGGGUUACCUAA | 0.0816 ± 0.019 |
| CUUAUCCUCUGGAUCUACUGGGUUACGUAA | 0.0586 ± 0.014 |
| CUUAAGGACAGGAUCUACUGGGUUACCUAA | 0.0192 ± 0.013 |
| CUUAAGCUGCUGGAUCUACUGGGUUACCUAA | 0.0417 ± 0.015 |
| CUUAACCUCUGGUUCUACUGGGUAACCUAA | 0.14 ± 0.044 |
| CUUAACCUCUUGGAUCUACUGGGUUACCUAA | 0.245 ± 0.072 |
| CUUACCCUCUGGAUCUACUGGGUUACCUAA | 0.11 ± 0.016 |
| CUUAAGGACUGCAUCUACAGGGUUACCUAA | 0.0435 ± 0.015 |
| CUUAUCCUCUGGAUCUACUGGGUUUCCUAA | 0.252 ± 0.072 |
| CUUAUCCUCUGCAUCUACUGGGUUACCUAA | 0.275 ± 0.056 |
| CUUAAGGUCUGCAUCUACUGGGUUACCUAA | 0.0733 ± 0.018 |
| CUUAAGCUGUGGUUCUACUGGGUUACCUAA | 0.0437 ± 0.014 |
| CUUAUCCUCUGGAUCUACUGGGUUCACCUAA | 0.0872 ± 0.017 |
| CUUAUCCUCUGGUUGUACUGGGUUACCUAA | 0.151 ± 0.031 |
| CUUAACCUCUGGAUCUUCUGGGUAACCUAA | 0.0414 ± 0.016 |
| CUUAACCUCUGUAUCUACUGGGUUACCUAA | 0.071 ± 0.013 |
| CUUAUCCUCUGGAUGUACUGGGUUACGUAA | 0.0286 ± 0.0078 |
| CUUAACACUCUGGAUCUACUGGGUUACCUAA | 0.0824 ± 0.024 |
